Test results: PubChem BioAssay AID651957 (The Scripps Research Institute Molecular Screening Center, 2012)
Among all 370,000 compounds or so, about 620 (0.17%) were called active.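 How the source made its calls: active means inhibition above the mean inhibition of all tested compounds plus 3 SD, set per campaign (cut at about 52% in these data); inactive means the rest.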 For the sample, actives were picked, then their nearest neighbours and some compounds at random.

The compounds below were run against Nuclear receptor coactivator 2 (Homo sapiens) (UniProt Q15596) (assay: inhibition of GAL4-SRC2 driven luciferase reporter, primary screen, SRC2 inhibitor project, cell-based, luminescence (AID 651957;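 further: 0% = DMSO treated cells and 100% = cells given Gossypol at 36 µM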)). Conditions: HEK293 GAL4-SRC2 luciferase reporter, at 9 µM, stronger effect = higher value.
Sequence of Nuclear receptor coactivator 2 (Homo sapiens) (Q15596 whole entry, looked up, the tested form may be a part): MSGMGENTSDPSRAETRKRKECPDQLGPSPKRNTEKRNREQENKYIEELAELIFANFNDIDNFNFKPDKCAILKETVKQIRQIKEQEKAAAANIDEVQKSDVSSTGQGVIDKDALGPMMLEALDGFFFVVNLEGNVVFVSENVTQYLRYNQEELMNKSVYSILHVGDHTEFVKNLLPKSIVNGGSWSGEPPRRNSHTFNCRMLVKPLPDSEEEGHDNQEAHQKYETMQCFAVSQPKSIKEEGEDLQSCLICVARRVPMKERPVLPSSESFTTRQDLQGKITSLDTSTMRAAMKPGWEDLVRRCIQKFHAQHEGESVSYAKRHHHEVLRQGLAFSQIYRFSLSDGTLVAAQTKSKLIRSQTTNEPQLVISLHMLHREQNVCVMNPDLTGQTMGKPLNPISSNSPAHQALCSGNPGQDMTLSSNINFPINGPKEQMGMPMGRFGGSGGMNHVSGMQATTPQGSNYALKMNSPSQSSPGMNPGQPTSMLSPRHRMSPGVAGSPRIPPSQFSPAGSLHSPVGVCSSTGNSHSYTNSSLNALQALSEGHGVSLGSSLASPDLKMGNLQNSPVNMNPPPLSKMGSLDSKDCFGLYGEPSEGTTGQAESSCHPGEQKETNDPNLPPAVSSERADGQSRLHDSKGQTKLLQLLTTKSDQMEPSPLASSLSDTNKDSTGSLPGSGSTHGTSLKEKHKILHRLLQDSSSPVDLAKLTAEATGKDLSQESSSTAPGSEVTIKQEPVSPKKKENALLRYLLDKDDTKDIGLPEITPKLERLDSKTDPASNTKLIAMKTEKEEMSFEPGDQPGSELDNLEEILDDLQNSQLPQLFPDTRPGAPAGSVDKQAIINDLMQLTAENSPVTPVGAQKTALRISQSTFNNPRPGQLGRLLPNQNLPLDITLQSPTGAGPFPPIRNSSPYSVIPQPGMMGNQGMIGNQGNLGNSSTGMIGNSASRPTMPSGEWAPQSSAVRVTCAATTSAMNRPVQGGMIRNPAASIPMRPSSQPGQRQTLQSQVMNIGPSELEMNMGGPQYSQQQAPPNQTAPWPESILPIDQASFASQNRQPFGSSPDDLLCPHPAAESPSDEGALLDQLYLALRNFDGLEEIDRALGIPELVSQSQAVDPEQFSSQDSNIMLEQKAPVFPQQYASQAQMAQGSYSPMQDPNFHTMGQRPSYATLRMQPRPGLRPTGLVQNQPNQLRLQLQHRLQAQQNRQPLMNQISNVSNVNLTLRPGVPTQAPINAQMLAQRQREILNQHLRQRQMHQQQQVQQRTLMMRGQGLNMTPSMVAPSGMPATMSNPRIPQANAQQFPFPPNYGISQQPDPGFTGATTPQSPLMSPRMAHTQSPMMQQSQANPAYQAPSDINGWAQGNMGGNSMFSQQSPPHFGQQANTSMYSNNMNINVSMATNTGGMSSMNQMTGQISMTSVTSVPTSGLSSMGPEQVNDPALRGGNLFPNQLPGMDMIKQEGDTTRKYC

inhibition, inactive:
CN(CCC(=O)Nc1cc(S(=O)(=O)N(C)C)ccc1Cl)CC(=O)Nc1ccc(F)cc1 -17.9%
COc1ccccc1CNC(=O)C1CCN(S(=O)(=O)c2ccc3c(c2)OCCO3)CC1 -1.43%
CC(C)N1CCCCC(NC(=O)C(C)(C)C)C1=O (stereo not given) 11.4%
COc1cc(C(=O)Nc2cc(C(F)(F)F)ccc2N2CCOCC2)ccc1O -7.29%
COc1cccc(N(C)C(=O)[C@@H](C)[C@@H](O)c2ccc3ccccc3c2)c1 -32.8%
Cc1nc(N)nc(SCc2ccc([N+](=O)[O-])cc2)c1N -3.96%
Cc1ccccc1NC(=O)c1nn(-c2ccc(F)c(F)c2)ccc1=O 1.35%
O=S1(=O)c2c(NCc3ccco3)cccc2Oc2ccccc2CN1Cc1cn(Cc2cccc(C(F)(F)F)c2)nn1 4.32%
Cc1csc(NC(=O)CN2CCCCCC2)n1 -13.9%
CC(C)N1CCCCC(NC(=O)c2ccc3ccccc3c2)C1=O (stereo not given) -10%
O=C1C=C(c2ccccc2)CCC1 -5.31%
COc1ccc(NC(=O)CCCN2C(=O)C(c3ccccc3)Oc3cccnc32)cc1 (stereo not given) 2.65%
CCC(c1ccc(NC(=O)OC(C)(C)C)cc1)c1cc(OC)cc(OC)c1 (stereo not given) 11.3%
CN1CCNC(=O)C1CC(=O)NCCC1=CCCCC1 (stereo not given) 20.1%
Cc1cccc(C(=O)Nc2c(-c3ccc(F)cc3)nc3ncccn23)c1 16.3%
CCOC(=O)[C@]12CCCCC/C=C\1N(Cc1ccc(OC)cc1)C(=O)[C@H]2CC(=O)NCc1ccc(C)o1 -22.3%
COC(=O)[C@]12C[C@H](CC(=O)NCc3ccccc3)C(=O)N(CCC3=CCCCC3)C1=C[C@H](C(C)(C)C)O[C@@H]2C 28.1%
O=C1NC(c2ccccc2)Oc2ccccc21 (stereo not given) -0.1%
CCCCOCCCNC(=O)C[C@H]1C[C@@]2(C(=O)OC)C(=C[C@H](COCc3ccccc3)O[C@@H]2C)N(Cc2cccc3ccccc23)C1=O 6.59%
CC1(C)CC(=O)c2sc(N)nc2C1 3.79%
Cc1ccccc1NC(=O)COC(=O)c1ccc(Sc2ncn[nH]2)c([N+](=O)[O-])c1 -15.7%
Cc1ccc(S(=O)(=O)N(C)CC(=O)N2CCc3ccccc32)cc1 -6.78%
COc1ccc(OC)c(CNC(=O)c2cc(=O)[nH]c3ccc(S(=O)(=O)N4CCCC4)cc23)c1 -15.1%
Cc1ccc2oc(=O)c3cnn(CC(=O)N(Cc4ccco4)C4CCCCC4)c3c2c1 -25.6%
CCOC(=O)C1C(=O)C=C(c2ccc(OC)cc2)CC1c1ccco1 (stereo not given) -4.74%
O=C(NCc1ccccn1)[C@@H]1CCCN1C(=O)[C@@H]1CCCN1C(=O)c1ccccc1 -0.2%
CCOC(=O)[C@]12CCCC=C1N(Cc1ccc(OC)cc1)C(=O)[C@@H]2CC(=O)NCc1cccs1 7.23%
Cc1ccc(NC(=O)CCOc2ccccc2)cc1S(=O)(=O)Nc1ccccc1Cl 9.26%
CC(C)CC(CCc1ccccc1)OS(N)(=O)=O (stereo not given) -15.3%
Cc1ccc(CS(=O)(=O)CCC(=O)NC2CC2)cc1 -50%
O=C(CCS(=O)(=O)c1ccccc1)Nc1ccc(Cl)c(Cl)c1 -2.79%
Nc1[nH]c(/C=C2/CCCCC2n2[nH]c(=O)n(-c3ccccc3)c2=O)c(Cc2ccccc2)[n+]1Cc1ccccc1 (stereo not given) 12.9%
CC1CCC(N2CC(=O)N(Cc3ccc4c(c3)OCO4)C(c3ccc(F)cc3)C2=O)CC1 (stereo not given) 3.66%
O=C(CSc1nc2ccccc2n1Cc1ccccc1)NNC(=S)Nc1ccccc1 4.68%
Cn1c(Nc2ccccc2)cc(=O)n(C)c1=O -0.54%
O=C(C1CCN(S(=O)(=O)c2ccccc2)CC1)N1CCN(C2CCCCC2)CC1 14.3%
COc1ccc(-c2cc(-c3nnc(SCc4ccc([N+](=O)[O-])cc4)n3N)[nH]n2)cc1 -26.2%
C#CCNC(=O)C[C@H]1C[C@@]2(C(=O)OC)C(=C[C@H](C(C)C)O[C@@H]2C2CC2)N(Cc2ccco2)C1=O 14.7%
O=C1NC(c2ccccc2)CCC1(Cl)Cl (stereo not given) -13.7%
CN1CCCCC(NC(=O)C(C)(C)C)C1=O (stereo not given) -8.4%
Cc1cc(N2CCN(C(=O)OC(C)(C)C)C[C@H]2C)ccc1N1CCN(Cc2ccccc2)[C@H](C)C1 -2.83%
CC(c1ccc(N)cc1)c1cn(C)c2ccccc12 (stereo not given) -4.44%
CCOC(=O)C1CCCN(C(=O)c2cccc3ccccc23)CC1 (stereo not given) 7.84%
COc1ccc(CCOC2OC(CO)C(OC(=O)/C=C/c3ccc(O)c(OC)c3)C(O[C@H]3O[C@@H](C)[C@H](O)[C@@H](O)[C@H]3O)C2O)cc1O (stereo not given in full) -2.46%
COc1ccc(S(=O)(=O)N2CCc3ccccc32)cc1C(=O)Nc1cc(S(C)(=O)=O)ccc1Cl -10.2%
CCCCOCCCNC(=O)C[C@H]1C[C@@]2(C(=O)OC)C(=C[C@H](C(C)(C)C)O[C@@H]2C)N(CCc2ccc(OC)c(OC)c2)C1=O 1.08%
COC(=O)c1ccc(CN2C(=O)[C@]3(OCCC=C[C@H]3C)c3c(Br)cccc32)cc1 4.53%
COC(=O)[C@]12C[C@H](CC(=O)N3CCN(C(=O)C4CC4)CC3)C(=O)N(CCC3=CCCCC3)C1=C[C@H](C(C)C)O[C@@H]2C1CC1 -0.28%
COc1c(C=O)c(CCN(C)C(=O)c2ccc(F)cc2)cc2c1OCO2 0.41%
CC(=O)Nc1ccc(S(=O)(=O)N2CCCC2C(=O)O)cc1 (stereo not given) 10.5%

inhibition, active:
O=c1oc2ccccc2cc1-c1cn(-c2ccccc2)c(=S)[nH]1 80.4%
CC(=O)Nc1ccc(S(=O)(=O)Nc2ccc(N3CCCCC3)cc2)cc1 63.2%
OCCN1CCN(C(=S)c2ccc(-c3ccccc3)cc2)CC1 71.1%
O=C1NC(c2ccccc2)Cc2ccncc21 (stereo not given) 58.9%
Cc1cc(Nc2ccccc2)n(C(=O)c2ccc(N)cc2)n1 62%
